# Measurements taken from the supplement of paper PMC10849652.
# Of roughly 8,800 targets only a part is listed; those with a hit were picked by preference. About 0.5% of all pairs of compound and target were hits. Values without a mark were called inactive.
# Tests used:
# Experiment in all cases: log2 fold change, soluble protein after heating vs DMSO (PISA); higher = thermal stabilisation; K562 lysate, 10 uM; active = over 0.2 and 3.5 SD of the protein, either way, in both replicates (recomputed)
# [1] = compound: C=CC(=O)N1CCC[C@@H](n2nc(-c3ccc(Oc4ccccc4)cc3)c3c(N)ncnc32)C1 [ibrutinib]
# In short: (§1)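 Dounce homogenisation of K562 pellets in PBS pH 7.4 with 1 mM MgCl2 produced a crude extract, used at 1 mg/mL protein. Exposure to 10 μM compound lasted 30 min, and aliquots were then heated for 3 min across 48°C-58°C, pooled and brought to 0.5% NP-40 at 4°C. The supernatant after 21,000xg for 90 min was quantified by TMTpro 16plex LC-MS/MS with channel sums equalised. Duplicate values are given as log-two fold change in thermal stability relative to solvent controls.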
# [2] = compound: CC(=O)c1cnc2ccc(-c3cc(Cl)c(O)c(Cl)c3)nc2c1N[C@H]1CC[C@H](CN(C)C)CC1
# In short: as §1
# [3] = compound: CC(C)(C)Cn1c(N)nc2ccc(-c3[nH]c(C(C)(C)C)nc3-c3ccc(F)cc3)nc21 [ralimetinib]
# In short: as §1
# [4] = compound: CC(C)(O)CC(=O)NCCn1ccc2ncnc(Nc3ccc(Oc4cccc(C(F)(F)F)c4)c(Cl)c3)c21
# In short: as §1
# [5] = compound: CC(C)C1=C2N=C(C=C(N2N=C1)NCC3=CC=CC=C3)NCCCCCCN
# In short: as §1
# [6] = compound: CC1=C(C(CC(=O)N1)C2=CC=C(C=C2)C(F)(F)F)C(=O)NC3=C(C=C4C(=C3)C=NN4)F
# In short: as §1
# [7] = compound: CC1=C(C2=C(C=C1)C(=O)C3=CC=CC=C3N2CCCN)C
# In short: as §1
# [8] = compound: CC1=C(C=C(C=C1)NC(=O)C2=CC(=CC=C2)C(C)(C)C#N)NC3=CC4=C(C=C3)N=CN(C4=O)C
# In short: as §1
# [9] = compound: CC1=C(C=C(C=C1)NC(=O)C2=CC(=CC=C2)N(C)C)NC(=O)C3=CC=C(C=C3)O
# In short: as §1
# [10] = compound: CC1=CC=C(C=C1)SC2=C3C=C(SC3=CN=C2)C(=O)N
# In short: as §1
# [11] = compound: CCCS(=O)(=O)Nc1ccc(F)c(C(=O)c2c[nH]c3ncc(-c4ccc(Cl)cc4)cc23)c1F [vemurafenib]
# In short: as §1
# [12] = compound: CCCS(=O)(=O)Nc1ccc(F)c(C(=O)c2c[nH]c3ncc(Cl)cc23)c1F
# In short: as §1
# [13] = compound: CCN(CCCOc1ccc2c(Nc3cc(CC(=O)Nc4cccc(F)c4)[nH]n3)ncnc2c1)CCOP(=O)(O)O [barasertib]
# In short: as §1
# [14] = compound: CC[C@@H]1C(=O)N(C)c2cnc(Nc3ccc(C(=O)NC4CCN(C)CC4)cc3OC)nc2N1C1CCCC1
# In short: as §1
# [15] = compound: CC[C@@H]1C(=O)N(C)c2cnc(Nc3ccc(C(=O)N[C@H]4CC[C@H](N5CCN(CC6CC6)CC5)CC4)cc3OC)nc2N1C(C)C [volasertib]
# In short: as §1
# [16] = compound: CCn1c(C(=O)N(C2CC2)C2CC2)cc2c3c(ncn3C)c(Nc3cc(C)n(C)n3)nc21
# In short: as §1
# [17] = compound: CCn1cc(-c2ccnc3[nH]c(-c4cccc(CN(C)C)c4)cc23)c(-c2ccc(NC(=O)N(C)C)cc2)n1
# In short: as §1
# [18] = compound: CN1CCC(CNc2ccc3ncc(-c4cccc(OC(F)(F)F)c4)n3n2)CC1
# In short: as §1
# [19] = compound: CN1CCN(CCOc2cc(OC3CCOCC3)c3c(Nc4c(Cl)ccc5c4OCO5)ncnc3c2)CC1 [saracatinib]
# In short: as §1
# [20] = compound: CN1CCN(c2nc(C3=C(c4c[nH]c5ccccc45)C(=O)NC3=O)c3ccccc3n2)CC1 [sotrastaurin]
# In short: as §1
# UniProt Q14849, sequence (Q14849 whole entry, looked up): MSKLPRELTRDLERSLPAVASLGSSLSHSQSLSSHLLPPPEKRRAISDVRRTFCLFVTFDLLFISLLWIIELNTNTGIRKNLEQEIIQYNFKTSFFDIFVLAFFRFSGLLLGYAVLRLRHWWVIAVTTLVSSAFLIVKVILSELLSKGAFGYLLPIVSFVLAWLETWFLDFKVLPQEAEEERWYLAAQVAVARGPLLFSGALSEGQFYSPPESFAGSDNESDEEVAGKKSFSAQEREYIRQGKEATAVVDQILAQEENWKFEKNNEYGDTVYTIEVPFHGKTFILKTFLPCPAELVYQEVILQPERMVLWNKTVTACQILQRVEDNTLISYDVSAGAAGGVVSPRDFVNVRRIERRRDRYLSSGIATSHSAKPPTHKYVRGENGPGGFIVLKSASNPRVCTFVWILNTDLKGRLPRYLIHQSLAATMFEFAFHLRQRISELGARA
# UniProt Q9UQE7, sequence (Q9UQE7 whole entry, looked up): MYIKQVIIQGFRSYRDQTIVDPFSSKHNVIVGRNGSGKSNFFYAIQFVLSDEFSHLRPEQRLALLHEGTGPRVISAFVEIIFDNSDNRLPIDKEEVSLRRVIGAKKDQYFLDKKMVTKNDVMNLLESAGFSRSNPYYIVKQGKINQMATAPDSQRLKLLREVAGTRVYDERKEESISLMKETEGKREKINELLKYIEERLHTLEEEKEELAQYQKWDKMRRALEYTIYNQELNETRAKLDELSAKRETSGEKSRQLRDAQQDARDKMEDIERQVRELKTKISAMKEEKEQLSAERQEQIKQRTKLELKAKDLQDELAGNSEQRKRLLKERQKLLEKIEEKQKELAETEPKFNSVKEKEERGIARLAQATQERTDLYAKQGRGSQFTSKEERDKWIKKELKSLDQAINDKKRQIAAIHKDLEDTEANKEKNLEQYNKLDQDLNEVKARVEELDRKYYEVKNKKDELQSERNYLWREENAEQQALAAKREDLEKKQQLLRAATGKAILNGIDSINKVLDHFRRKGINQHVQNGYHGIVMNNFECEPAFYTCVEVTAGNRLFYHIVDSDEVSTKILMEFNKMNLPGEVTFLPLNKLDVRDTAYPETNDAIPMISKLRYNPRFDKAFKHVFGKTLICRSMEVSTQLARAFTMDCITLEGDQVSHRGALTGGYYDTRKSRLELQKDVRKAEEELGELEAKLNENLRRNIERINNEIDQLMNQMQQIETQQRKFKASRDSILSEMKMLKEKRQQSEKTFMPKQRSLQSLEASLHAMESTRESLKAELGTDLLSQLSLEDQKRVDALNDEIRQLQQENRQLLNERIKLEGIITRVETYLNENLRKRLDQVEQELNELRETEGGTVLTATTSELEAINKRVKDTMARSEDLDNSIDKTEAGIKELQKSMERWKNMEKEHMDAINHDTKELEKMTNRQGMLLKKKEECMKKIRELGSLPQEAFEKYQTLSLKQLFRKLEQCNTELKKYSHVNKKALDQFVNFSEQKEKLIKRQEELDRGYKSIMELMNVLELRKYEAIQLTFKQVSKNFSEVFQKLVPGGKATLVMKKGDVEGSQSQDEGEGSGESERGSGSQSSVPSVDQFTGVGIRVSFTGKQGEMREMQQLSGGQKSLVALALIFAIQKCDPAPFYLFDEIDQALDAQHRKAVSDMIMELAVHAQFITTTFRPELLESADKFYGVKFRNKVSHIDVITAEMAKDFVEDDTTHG
# UniProt Q8NEM2, sequence (Q8NEM2 whole entry, looked up): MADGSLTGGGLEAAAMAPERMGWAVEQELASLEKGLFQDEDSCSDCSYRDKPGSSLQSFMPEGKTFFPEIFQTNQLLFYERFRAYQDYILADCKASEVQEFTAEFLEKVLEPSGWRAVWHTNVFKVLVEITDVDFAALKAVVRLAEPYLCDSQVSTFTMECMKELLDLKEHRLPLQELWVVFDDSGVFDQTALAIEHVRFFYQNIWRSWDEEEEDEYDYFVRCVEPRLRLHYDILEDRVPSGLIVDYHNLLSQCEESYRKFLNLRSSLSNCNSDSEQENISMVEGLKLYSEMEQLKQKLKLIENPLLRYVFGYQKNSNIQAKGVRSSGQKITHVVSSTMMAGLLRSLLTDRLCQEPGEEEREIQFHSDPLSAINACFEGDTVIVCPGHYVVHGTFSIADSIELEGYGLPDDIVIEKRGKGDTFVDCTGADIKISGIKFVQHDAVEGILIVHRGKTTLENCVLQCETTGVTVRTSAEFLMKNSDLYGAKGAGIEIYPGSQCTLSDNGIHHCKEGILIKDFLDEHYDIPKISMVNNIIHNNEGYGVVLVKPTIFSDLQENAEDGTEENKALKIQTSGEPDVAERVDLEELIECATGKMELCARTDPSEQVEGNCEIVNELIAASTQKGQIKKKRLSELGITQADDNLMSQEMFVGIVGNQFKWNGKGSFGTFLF
# UniProt O95793, sequence (O95793 whole entry, looked up): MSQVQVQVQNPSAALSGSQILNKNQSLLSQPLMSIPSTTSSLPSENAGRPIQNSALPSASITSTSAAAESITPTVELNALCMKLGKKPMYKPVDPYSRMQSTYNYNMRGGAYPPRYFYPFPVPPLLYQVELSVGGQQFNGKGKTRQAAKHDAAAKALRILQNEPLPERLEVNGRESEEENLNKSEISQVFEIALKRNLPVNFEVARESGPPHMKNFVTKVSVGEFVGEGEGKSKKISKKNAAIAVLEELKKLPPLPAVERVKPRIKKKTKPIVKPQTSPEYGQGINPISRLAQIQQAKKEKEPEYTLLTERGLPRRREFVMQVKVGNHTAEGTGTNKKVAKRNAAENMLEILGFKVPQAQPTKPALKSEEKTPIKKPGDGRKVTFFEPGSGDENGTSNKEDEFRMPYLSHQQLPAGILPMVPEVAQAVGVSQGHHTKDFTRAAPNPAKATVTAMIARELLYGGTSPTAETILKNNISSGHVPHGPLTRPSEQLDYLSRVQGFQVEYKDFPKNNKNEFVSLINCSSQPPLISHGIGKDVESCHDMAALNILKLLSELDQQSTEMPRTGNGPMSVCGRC
# UniProt Q15208, sequence (Q15208 whole entry, looked up): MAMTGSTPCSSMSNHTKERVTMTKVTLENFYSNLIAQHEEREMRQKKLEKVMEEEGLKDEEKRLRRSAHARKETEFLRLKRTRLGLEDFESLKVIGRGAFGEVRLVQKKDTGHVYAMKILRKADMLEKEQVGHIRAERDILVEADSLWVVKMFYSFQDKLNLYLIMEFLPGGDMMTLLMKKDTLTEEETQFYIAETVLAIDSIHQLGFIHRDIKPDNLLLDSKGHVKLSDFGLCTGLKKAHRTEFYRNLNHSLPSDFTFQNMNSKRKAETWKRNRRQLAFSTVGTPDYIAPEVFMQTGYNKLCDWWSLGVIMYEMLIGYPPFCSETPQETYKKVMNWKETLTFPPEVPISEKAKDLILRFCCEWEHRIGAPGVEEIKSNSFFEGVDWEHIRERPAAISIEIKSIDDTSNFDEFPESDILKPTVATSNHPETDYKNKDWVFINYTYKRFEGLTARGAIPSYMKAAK
# UniProt Q13148, sequence (Q13148 whole entry, looked up): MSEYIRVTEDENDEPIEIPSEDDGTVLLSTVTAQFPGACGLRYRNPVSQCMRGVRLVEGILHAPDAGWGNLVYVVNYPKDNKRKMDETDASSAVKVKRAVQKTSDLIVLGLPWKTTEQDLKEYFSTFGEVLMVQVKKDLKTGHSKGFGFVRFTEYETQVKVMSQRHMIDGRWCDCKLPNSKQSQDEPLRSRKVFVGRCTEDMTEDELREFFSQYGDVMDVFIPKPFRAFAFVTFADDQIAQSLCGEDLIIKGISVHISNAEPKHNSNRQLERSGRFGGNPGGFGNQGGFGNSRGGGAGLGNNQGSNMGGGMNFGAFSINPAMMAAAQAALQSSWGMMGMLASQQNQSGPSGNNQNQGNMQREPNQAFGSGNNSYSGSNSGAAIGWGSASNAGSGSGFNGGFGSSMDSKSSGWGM
# UniProt Q6PML9, sequence (Q6PML9 whole entry, looked up): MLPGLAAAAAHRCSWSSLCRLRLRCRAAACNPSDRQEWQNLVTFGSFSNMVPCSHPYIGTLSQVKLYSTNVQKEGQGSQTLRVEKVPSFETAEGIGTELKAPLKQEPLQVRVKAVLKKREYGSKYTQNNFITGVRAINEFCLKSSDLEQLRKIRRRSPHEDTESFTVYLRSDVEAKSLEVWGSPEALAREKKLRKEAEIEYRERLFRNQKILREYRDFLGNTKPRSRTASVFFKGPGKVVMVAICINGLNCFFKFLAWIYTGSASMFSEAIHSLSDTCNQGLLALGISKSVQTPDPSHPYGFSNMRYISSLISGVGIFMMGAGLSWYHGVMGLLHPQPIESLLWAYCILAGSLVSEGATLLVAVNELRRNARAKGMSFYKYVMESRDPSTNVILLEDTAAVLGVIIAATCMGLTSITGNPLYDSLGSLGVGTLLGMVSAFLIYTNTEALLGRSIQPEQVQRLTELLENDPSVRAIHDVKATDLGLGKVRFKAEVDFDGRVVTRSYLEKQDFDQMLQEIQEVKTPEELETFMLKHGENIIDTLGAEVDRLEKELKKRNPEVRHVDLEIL
# UniProt Q6NXT6, sequence (Q6NXT6 whole entry, looked up): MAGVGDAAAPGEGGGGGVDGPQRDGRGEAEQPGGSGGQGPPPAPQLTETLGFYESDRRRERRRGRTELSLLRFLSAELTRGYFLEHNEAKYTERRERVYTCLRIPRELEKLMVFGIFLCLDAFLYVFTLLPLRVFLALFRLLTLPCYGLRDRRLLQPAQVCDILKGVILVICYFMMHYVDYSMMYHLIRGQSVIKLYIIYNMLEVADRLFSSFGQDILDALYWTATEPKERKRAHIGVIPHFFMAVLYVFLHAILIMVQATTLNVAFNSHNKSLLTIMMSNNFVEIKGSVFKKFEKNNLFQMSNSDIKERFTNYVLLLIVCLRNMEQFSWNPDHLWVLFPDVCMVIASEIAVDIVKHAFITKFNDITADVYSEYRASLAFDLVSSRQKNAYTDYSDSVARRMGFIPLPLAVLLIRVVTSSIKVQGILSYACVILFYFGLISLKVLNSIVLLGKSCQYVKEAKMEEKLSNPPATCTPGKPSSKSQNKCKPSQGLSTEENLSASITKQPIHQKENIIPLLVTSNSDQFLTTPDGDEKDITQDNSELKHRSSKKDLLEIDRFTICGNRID
Target,log2 fold change [1],log2 fold change [2],log2 fold change [3],log2 fold change [4],log2 fold change [5],log2 fold change [6],log2 fold change [7],log2 fold change [8],log2 fold change [9],log2 fold change [10],log2 fold change [11],log2 fold change [12],log2 fold change [13],log2 fold change [14],log2 fold change [15],log2 fold change [16],log2 fold change [17],log2 fold change [18],log2 fold change [19],log2 fold change [20]
SHCBP1 (UniProt Q8NEM2),-0.04,0.023,0.026,0.031,0.012,0.009,0.002,-0.008,0.056,-0.041,-0.016,0.003,0.041,-0.041,-0.044,0.027,-0.091,0.022,0.027,0.019
STK38 (UniProt Q15208),0.008,0.361 (active),0.036,0.048,0.025,0.006,0.017,0.014,-0.003,0.002,-0.046,-0.012,0.031,-0.112,-0.092,0.019,0.122,0.002,-0.019,0.02
TAPT1 (UniProt Q6NXT6),0.071,0.012,-0.029,-0.07,0.004,-0.019,-0.014,0.09,-0.004,-0.027,0.031,0.043,-0.039,0.024,0.028,-0.026,-0.229 (active),0.106,-0.014,-0.002
SLC30A9 (UniProt Q6PML9),0.061,0.002,-0.03,0.064,0.021,-0.033,0.008,0.017,-0.213,-0.009,-0.005,0.024,0.015,0.07,0.018,0.056,-0.534 (active),0.079,0.034,-0.056
STAU1 (UniProt O95793),0.043,-0.021,0.03,-0.011,0,0.017,-0.022,-0.037,0.018,0.022,0.027,0.003,0.01,0,-0.013,0.069,0.25,-0.103,0.004,-0.039
STARD3 isoform 3 (UniProt Q14849),0.039,0.044,-0.074,-0.018,0.011,0.033,-0.072,0.073,0.021,0.028,0.029,0.054,0.051,0.289,0.18,-0.031,-0.122,0.02,-0.091,-0.016
SMC3 (UniProt Q9UQE7),0.002,-0.001,-0.023,0.003,-0.002,-0.004,0.01,-0.014,0.011,0.01,-0.018,0.004,-0.004,0.008,-0.013,0.003,0.041,-0.018,-0.011,-0.016
TARDBP (UniProt Q13148),-0.161,0.052,-0.004,-0.076,0.015,0.019,0.068,-0.059,0.01,0.019,0.027,0.016,0.151,0.007,-0.125,0.169,-0.008,-0.069,0.058,-0.032
